Data: PubChem BioAssay (Tox21)
Values joined by “and” are separate entries in the source; they are usually repeats but may differ in a detail not shown here. Equal values may be shown once. Results filed as inconclusive are left out. Active and inactive are the calls of the source. Unless noted, calls follow the shape of the full dose curve.

system: not listed separately; test: qHTS assay to identify small molecule antagonists of the sonic hedgehog signaling (Shh) pathway (AID 1259369); conditions: NIH/3T3 Gli1-Luc reporter, Shh antagonist, luminescence 24 h; series mostly up to 92.4 µM; activity change, negative = inhibition: at the top concentration; also: nearly all actives have a fitted effect of over 45% in size; also: potency is read from the fitted curve at half-maximal effect
Outline: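 NIH/3T3 stable Gli1-Luc clone, 2,000 cells/well, 4hr settle; cpd + conditioned medium 24hr; Luc reagent 30min RT; luminescence.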
% is scaled to controls: 0 for no effect and ±100 for the full control effect.

| Compound | activity change, negative = inhibition | Potency |
| --- | --- | --- |
| CCOP(=S)(OCC)OC(Cl)C(Cl)(Cl)Cl (centres undefined) | 0% (inactive) |  |
| CCOc1cc(C(C)(C)C)ccc1C1COC(c2c(F)cccc2F)=N1 (centres undefined) |  | 2.95 µM (active) |
| C=CCC1=C(C)C(OC(=O)C2C(C=C(C)C)C2(C)C)CC1=O (centres undefined) |  | 16.3 µM (active) |
| [Cd+2].[Cl-].[Cl-] |  | 245 nM (active) and 486 nM (active) |
| CN(C)C(=S)[S-].CN(C)C(=S)[S-].[Cu+2] |  | 1.49 µM (active) |
| COc1ccc(N)cc1N |  | 3.55 µM (active) and 8.29 µM (active) |
| CC1(C)C(/C=C(\Cl)C(F)(F)F)C1C(=O)OC(C#N)c1cccc(Oc2ccccc2)c1 (centres undefined) | 23.1% (inactive) |  |
| O=C1NCN(c2ccccc2)C12CCN(CC1COc3ccccc3O1)CC2 (centres undefined) | -21.5% [at 42.5 µM] (inactive) |  |
| Oc1ccc(C(c2ccc(O)cc2)(C(F)(F)F)C(F)(F)F)cc1 |  | 27.2 µM (active) and 19.3 µM (active) |
| Oc1ccc(C2(c3ccc(O)cc3)CCCCC2)cc1 |  | 46 µM (active) |
| Cl/C=C\CCl | 11.9% (inactive) |  |
| ClC(Cl)=C(Cl)Cl | 22.5% (inactive) |  |
| O=C(CBr)c1ccc(O)cc1 |  | 54.5 µM (active) |
| CCCOCC(=Nc1ccc(Cl)cc1C(F)(F)F)n1ccnc1 |  | 9.68 µM (active) |
| OC(Cc1ccccc1Cl)(Cn1cncn1)C1(Cl)CC1 (centres undefined) |  | 12.2 µM (active) |
| N#Cc1ccccc1Cl | 1.84% (inactive) |  |
| N#CNC#N | 17% (inactive) |  |

| Compound | activity change, negative = inhibition | Potency |
| --- | --- | --- |
| CCN | 17.5% (inactive) |  |
| O=C(O)C1C2CCC(O2)C1C(=O)O (centres undefined) |  | 15.8 µM (active) |
| Cc1cc(C(C)(C)c2cc(C)c(O)c(C)c2)cc(C)c1O | 38.1% (inactive) |  |
| CC1(C)[C@H](C(=O)O[C@H](C#N)c2cccc(Oc3ccccc3)c2)[C@@H]1/C=C(\Cl)C(F)(F)F |  | inactive |
| CC(C)CC(C)Nc1ccc(Nc2ccccc2)cc1 (centres undefined) |  | 12 µM (active) |
| Brc1c(Br)c(Br)c(Oc2c(Br)c(Br)c(Br)c(Br)c2Br)c(Br)c1Br | 16.8% [at 19 µM] (inactive) |  |
| CN(C)c1ccc(N=Nc2ccccc2)cc1 | -24.8% (inactive) |  |
| BrC(Br)Br | -30.1% (inactive) |  |
| CSCCCN=C=S | 8.05% (inactive) |  |
| Clc1ccc(C(Cl)(Cl)Cl)c(Cl)c1 | 0% (inactive) |  |
| O=[N+]([O-])O.O=[N+]([O-])O.[Cd] |  | 1.72 µM (active) |
| CN(C)S(=O)(=O)N(SC(F)(Cl)Cl)c1ccccc1 |  | 2.17 µM (active) |
| c1cc[c]([Sb]([c]2ccccc2)[c]2ccccc2)cc1 |  | 12.2 µM (active) |
| CC(C)[C@H](C(=O)OC(C#N)c1cccc(Oc2ccccc2)c1)c1ccc(OC(F)F)cc1 (some centres undefined) | 10.3% (inactive) |  |
| c1ccc(OCC2CO2)cc1 (centres undefined) | 0.642% (inactive) |  |
| [Hg+2].[I-].[I-] |  | 0.545 µM (active) |

target: Estrogen receptor beta (Homo sapiens) (UniProt Q92731); test: qHTS assay to identify small molecule agonists of the estrogen receptor beta (ER-beta) signaling pathway (AID 1259377; active = well fitted activation curve with a large enough effect in the signal ratio in the repeat runs, not every such curve was filed as active; the % refers to the signal ratio); conditions: ER-beta-UAS-bla HEK293T, beta-lactamase FRET ratio, 16 h; series mostly up to 92.4 µM; activation: at the top concentration
Sequence (Q92731 whole entry, looked up): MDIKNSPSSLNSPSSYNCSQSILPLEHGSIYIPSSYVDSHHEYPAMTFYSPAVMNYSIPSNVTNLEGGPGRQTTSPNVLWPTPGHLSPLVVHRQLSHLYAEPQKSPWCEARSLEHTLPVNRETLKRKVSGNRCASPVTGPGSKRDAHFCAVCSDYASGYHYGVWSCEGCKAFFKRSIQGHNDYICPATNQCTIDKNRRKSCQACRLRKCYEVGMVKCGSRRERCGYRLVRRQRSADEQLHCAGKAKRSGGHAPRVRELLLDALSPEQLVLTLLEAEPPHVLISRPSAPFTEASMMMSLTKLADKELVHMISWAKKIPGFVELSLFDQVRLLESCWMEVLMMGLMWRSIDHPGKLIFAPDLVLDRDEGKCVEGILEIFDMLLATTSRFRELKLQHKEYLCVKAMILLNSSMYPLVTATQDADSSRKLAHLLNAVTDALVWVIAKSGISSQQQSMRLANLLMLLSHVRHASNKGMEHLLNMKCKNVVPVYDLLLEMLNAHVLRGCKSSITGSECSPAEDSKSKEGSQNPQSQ
Outline: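 qHTS in ER-beta-UAS-bla HEK293T cells: 6 hr settling, then 16 hr compound at 37C, then LiveBLAzer substrate 2 h at RT before fluorescence reading.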

| Compound | activation | Potency |
| --- | --- | --- |
| CC(Cc1ccc(C(C)(C)C)cc1)CN1C[C@@H](C)O[C@@H](C)C1 (some centres undefined) | -0.0922% (inactive) |  |
| Oc1ccc2ccc3cccc4ccc1c2c34 | 0.539% (inactive) |  |
| CCOP(=S)(OCC)OC(Cl)C(Cl)(Cl)Cl (centres undefined) | 7.3% (inactive) |  |
| CC1(C)C(/C=C(\Cl)C(F)(F)F)C1C(=O)OC(C#N)c1cccc(Oc2ccccc2)c1 (centres undefined) | 1.53% (inactive) |  |
| O=C1NCN(c2ccccc2)C12CCN(CC1COc3ccccc3O1)CC2 (centres undefined) | -4.32% [at 42.5 µM] (inactive) |  |
| Oc1ccc(C(c2ccc(O)cc2)(C(F)(F)F)C(F)(F)F)cc1 | -0.913% (inactive) |  |
| ClC(Cl)=C(Cl)Cl | 14.2% (inactive) |  |
| O=C(CBr)c1ccc(O)cc1 | 3.68% (inactive) |  |
| CCCOCC(=Nc1ccc(Cl)cc1C(F)(F)F)n1ccnc1 | -3.21% (inactive) |  |
| OC(Cc1ccccc1Cl)(Cn1cncn1)C1(Cl)CC1 (centres undefined) | -0.247% (inactive) |  |
| N#Cc1ccccc1Cl | -0.957% (inactive) |  |
| N#CNC#N | -1.41% (inactive) |  |
| CCN | 1.95% (inactive) |  |
| CC(=O)OC1(c2ccccc2)CCN(CCc2ccccc2)CC1 | -0.375% (inactive) |  |
| CC1(C)[C@H](C(=O)O[C@H](C#N)c2cccc(Oc3ccccc3)c2)[C@@H]1/C=C(\Cl)C(F)(F)F |  | inactive |
| Brc1c(Br)c(Br)c(Oc2c(Br)c(Br)c(Br)c(Br)c2Br)c(Br)c1Br | 9.23% [at 19 µM] (inactive) |  |
| Clc1ccc(C(Cl)(Cl)Cl)c(Cl)c1 | -0.485% (inactive) |  |
| CC(C)[C@H](C(=O)OC(C#N)c1cccc(Oc2ccccc2)c1)c1ccc(OC(F)F)cc1 (some centres undefined) | 1.8% (inactive) |  |
| c1ccc(OCC2CO2)cc1 (centres undefined) | -0.241% (inactive) |  |
| [Cl][Sb]([Cl])[Cl] | -3.13% (inactive) |  |
| CCOP(=S)(OCC)SCS(=O)(=O)C(C)(C)C | -0.949% (inactive) |  |
